Test [1] can be described thus: ACEA_ER_80hr: ACEA Biosciences xCELLigence Real-Time Cell Analysis on Estrogen Receptor Agonism for Proliferation (AID 2282667; active = hit-call score of the fitted dose curve at least 0.9, where 1 is the maximum). Particulars: T47D proliferation, impedance (xCELLigence), 80 h. The method, boiled down: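 Impedance readout (RT-CES) of T47D proliferation at 80 h post-dose; gain of signal vs DMSO baseline. Compounds: 8 conc, 1:4 serial, top 100 uM final, ≤0.5% DMSO; biological duplicate.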

The nature of test [2]: ATG_CRE_CIS: Attagene CIS-FACTORIAL HepG2 Assay for human cAMP Responsive Element (CRE) binding protein 3 (AID 2282926). Particulars: HepG2 CRE cis-reporter, Attagene multiplexed mRNA; actives raise or lower the signal. A digest of the protocol:
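Endogenous CRE-binding activity in HepG2 is reported through a cis-regulated transfected reporter. Following a day of exposure, mRNA levels are determined by reverse transcription PCR and fluorescent fragment analysis; fits run in both directions versus DMSO.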

Test [3] concerns the target CCAAT/enhancer-binding protein beta (Homo sapiens) (UniProt P17676). Kind of test: ATG_C_EBP_CIS: Attagene CIS-FACTORIAL HepG2 Assay for human CCAAT/Enhancer Binding Protein (C/EBP) beta (AID 2282927). Particulars: HepG2 Attagene cis-factorial transcription factor reporter; actives raise or lower the signal. The method, boiled down: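 Changes in reporter mRNA, rather than exogenous chimeric receptor activity, reflect native C/EBP signalling in transfected HepG2 cells dosed for 24 h; transcripts are detected by RT-PCR and capillary electrophoresis.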

Test [4] is described as follows: ATG_CMV_CIS: Attagene CIS-FACTORIAL HepG2 Assay for human CMV (Internal Marker) (AID 2282928).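 Also: endpoint acts as a background internal control marker rather than a target.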 As to conditions: HepG2 CMV promoter reporter, transcription factor profiling; actives raise or lower the signal. A digest of the protocol: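 After transient transfection of HepG2 with reporter transcription units driven by cis-regulatory promoters, cells receive test chemical for 24 h. Labeled reporter amplicons, digested with HpaI, are sized and quantified by capillary electrophoresis against DMSO.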

In test [5] the target is Aryl hydrocarbon receptor (Homo sapiens) (UniProt P35869). Nature of the test: ATG_Ahr_CIS: Attagene CIS-FACTORIAL HepG2 Assay for human Aryl Hydrocarbon Receptor (Ahr) (AID 2282930). Particulars: HepG2 AhR cis-factorial reporter transcription; actives raise or lower the signal. The method, boiled down:
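HepG2, transient MRTU (cis) transfection, 24 h exposure. RNA → cDNA → PCR → 6-FAM primer extension → HpaI 2 h 37 C → CE. Fit: bidirectional, DMSO baseline.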

Test [6] in a line: ATG_AP_1_CIS: Attagene CIS-FACTORIAL HepG2 Assay for human Activator Protein 1 (AP-1) (AID 2282931). Particulars: HepG2 Attagene cis-factorial AP-1 reporter mRNA; actives raise or lower the signal. A digest of the protocol:
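Readout is reporter transcript level from endogenous transcription factor activity, quantified by RT-PCR with fluorescent primer extension and capillary electrophoresis. Transiently transfected HepG2 cells, 24 h exposure. Curves fitted both directions versus DMSO.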

A short description of test [7]: ATG_AP_2_CIS: Attagene CIS-FACTORIAL HepG2 Assay for human Activator Protein 2 (AP-2) (AID 2282932). Particulars: HepG2 AP-2 cis-reporter, Attagene transcription factor profiling; actives raise or lower the signal. The method, boiled down: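 Step one: transient transfection of HepG2 with reporter transcription units. Step two: 24 h chemical exposure. Step three: RNA extraction, RT-PCR, labelled fragment analysis by capillary electrophoresis; DMSO serves as baseline.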

Test [8] in a line: ATG_BRE_CIS: Attagene CIS-FACTORIAL HepG2 Assay for human Bone Morphogenetic Protein (BMP) Response Element (BRE) (AID 2282933). As to conditions: HepG2 BMP response element reporter, Attagene transcription factor profiling; actives raise or lower the signal. The method, boiled down:
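HepG2 cells transiently transfected with multiplexed cis-element reporter units were dosed with chemical for 24 h. Reporter mRNA was measured by RT-PCR with fluorescent labelling, HpaI digestion and capillary electrophoresis; bidirectional fitting relative to DMSO.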

Test [9] concerns the target Retinoic acid receptor alpha (Homo sapiens) (UniProt P10276). Kind of test: ATG_DR5_RAR_CIS: Attagene CIS-FACTORIAL HepG2 Assay for human Retinoic Acid Receptor Alpha (RARE), DR5 submotif (AID 2282934).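 As to AC50: reporter responds to endogenous RAR alpha beta and gamma in HepG2 not RARA alone.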 As to conditions: HepG2 Attagene cis-factorial RARE DR5 reporter, mRNA; actives raise or lower the signal. A digest of the protocol:
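HepG2, transient cis-reporter transfection, 24 h exposure. mRNA readout: RT-PCR, FAM label, HpaI cut, capillary electrophoresis. DMSO baseline, gain/loss fitting.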

Test [10] deals with Transcription factor E2F1 (Homo sapiens) (UniProt Q01094). Nature of the test: ATG_E2F_CIS: Attagene CIS-FACTORIAL HepG2 Assay for human E2F Transcription Factor 1 (AID 2282935). As to conditions: HepG2 Attagene cis-reporter, E2F reporter RNA transcripts; actives raise or lower the signal. A digest of the protocol: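 Total RNA from 24 h-treated, reporter-transfected HepG2 cells undergoes DNase I treatment, oligo(dT) reverse transcription, PCR and 6-FAM primer extension before capillary electrophoresis.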
Chain of Transcription factor E2F1 (Homo sapiens) (Q01094 whole entry, looked up): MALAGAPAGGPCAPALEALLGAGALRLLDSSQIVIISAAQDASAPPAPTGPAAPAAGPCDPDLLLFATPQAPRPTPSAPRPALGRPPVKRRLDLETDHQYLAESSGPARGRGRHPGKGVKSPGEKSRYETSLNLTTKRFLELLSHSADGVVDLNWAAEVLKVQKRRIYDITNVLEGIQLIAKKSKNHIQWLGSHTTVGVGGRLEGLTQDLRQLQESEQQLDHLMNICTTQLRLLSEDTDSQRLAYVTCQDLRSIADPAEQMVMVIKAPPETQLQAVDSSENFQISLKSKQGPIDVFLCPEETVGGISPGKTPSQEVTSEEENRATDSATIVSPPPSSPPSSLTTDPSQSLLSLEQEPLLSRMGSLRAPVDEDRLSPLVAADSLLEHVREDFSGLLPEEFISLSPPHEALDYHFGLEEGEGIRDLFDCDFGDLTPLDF

Test [11] in a line: ATG_E_Box_CIS: Attagene CIS-FACTORIAL HepG2 Assay for human Enhancer Box (E-box) (AID 2282936). Particulars: HepG2 E-box cis-reporter transcription, actives raise or lower the signal. The method, boiled down:
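DMSO served as negative control and baseline for bidirectional fitting. Human hepatoma HepG2 cells, transiently transfected with cis-reporter constructs, were dosed 24 h; reporter mRNA read by RT-PCR and capillary electrophoresis.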

Test [12] in a line: ATG_M_61_CIS: Attagene CIS-FACTORIAL HepG2 Assay for M61 Transcription Factor (Internal Marker) (AID 2282937). As to conditions: HepG2 Attagene CIS-FACTORIAL M61 internal marker reporter; actives raise or lower the signal. The method, boiled down:
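Readout is reporter mRNA by RT-PCR, fluorescent primer extension and capillary electrophoresis, with gain or loss fitted relative to DMSO. Transfected HepG2 cells carrying endogenous-TF-driven cis reporters were exposed to chemicals for 24 hours.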

Test [13] is described as follows: ATG_EGR_CIS: Attagene CIS-FACTORIAL HepG2 Assay for human Early Growth Response 1 (EGR1) (AID 2282938). As to conditions: HepG2 Attagene CIS-FACTORIAL EGR reporter mRNA; actives raise or lower the signal. A digest of the protocol:
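After 24 h compound exposure, RNA from reporter-transfected HepG2 cells was reverse-transcribed, PCR-amplified, fluorescently labelled and resolved by capillary electrophoresis. EGR1 reporter transcript changes, up or down, were fitted against DMSO, reflecting endogenous transcription-factor activity.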

Test [14] is described as follows: ATG_M_19_CIS: Attagene CIS-FACTORIAL HepG2 Assay for M19 Transcription Factor (Internal Marker) (AID 2282939). Particulars: HepG2 Attagene CIS-FACTORIAL M19 internal marker reporter; actives raise or lower the signal. The method, boiled down:
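HepG2 cells transiently transfected with cis-regulated multiple reporter transcription units were dosed for 24 h; reporter mRNA was quantified by RT-PCR, 6-FAM primer-extension labelling, HpaI digestion and capillary electrophoresis, with bidirectional fitting against DMSO baseline.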

Test [15] is described as follows: ATG_ERE_CIS: Attagene CIS-FACTORIAL HepG2 Assay for Estrogen Response Element (ERE) (AID 2282940). Particulars: HepG2 ERE cis-reporter, Attagene RNA transcript; actives raise or lower the signal. A digest of the protocol:
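HepG2 cells transiently transfected with cis-promoter-driven multiplexed reporter transcription units report endogenous TF activity. After 24 h compound exposure, reporter mRNA is quantified by RT-PCR with capillary electrophoresis fluorescence; bidirectional fitting versus DMSO baseline.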

Test [16] in a line: ATG_Ets_CIS: Attagene CIS-FACTORIAL HepG2 Assay for human Erythroblast Transformation Specific (ETS) (AID 2282941). As to conditions: HepG2 ETS cis-reporter transcription, actives raise or lower the signal. The method, boiled down:
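Human HepG2 hepatoma cells were transiently transfected with promoter-driven reporter constructs and treated for 24 hours. Reporter transcripts were quantified by RT-PCR with fluorescent primer extension; bidirectional curve fitting used DMSO as reference.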

Test [17] concerns the target Hepatocyte nuclear factor 3-beta (Homo sapiens) (UniProt Q9Y261). Kind of test: ATG_FoxA2_CIS: Attagene CIS-FACTORIAL HepG2 Assay for human Forkhead box A2 (FOXA2) (AID 2282942). Particulars: HepG2 cis-reporter transcription factor activity, 24 h; actives raise or lower the signal. A digest of the protocol:
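Endogenous transcription factor activity is captured via cis-element-driven reporter transcripts in transfected HepG2. Total RNA taken at 24 h post-dosing; labelled RT-PCR products resolved by capillary electrophoresis. Gain or loss fitted versus DMSO.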

Test [18] in a line: ATG_FoxO_CIS: Attagene CIS-FACTORIAL HepG2 Assay for human Forkhead box O (FoxO) (AID 2282943). As to conditions: HepG2 Attagene cis-reporter, FoxO element, mRNA; actives raise or lower the signal. The method, boiled down: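 Human hepatoma HepG2 cells carry transiently introduced reporter transcription units controlled by cis promoter elements. Chemical treatment lasted 24 h, and mRNA signal was compared with DMSO.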

The nature of test [19]: ATG_GATA_CIS: Attagene CIS-FACTORIAL HepG2 Assay for human GATA Binding Protein (AID 2282944). Particulars: HepG2 GATA cis-element reporter, Attagene multiplex mRNA; actives raise or lower the signal. A digest of the protocol:
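HepG2 cells transiently transfected with multiplexed cis-element reporter units reflecting endogenous transcription factor activity; reporter mRNA measured after 24 h dosing by RT-PCR, 6-FAM labeling, HpaI digestion and capillary electrophoresis. Bidirectional fitting versus DMSO baseline.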

Test [20] is described as follows: ATG_DR4_LXR_CIS: Attagene CIS-FACTORIAL HepG2 Assay for human Liver X Receptor (LXR), DR4 submotif (AID 2282929). Particulars: HepG2 Attagene DR4 cis-reporter, mRNA transcription; actives raise or lower the signal. A digest of the protocol: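 The endpoint is DR4-element-driven reporter transcripts after 24 h chemical exposure of transfected HepG2 cells. These were measured via RT-PCR and capillary electrophoresis, and gain or loss of signal was fitted relative to DMSO controls.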

Records with an inconclusive call do not appear. The source made the active and inactive calls. The calls were made as follows, unless noted: active = hit-call score of the fitted dose curve at least 0.9, where 1 is the maximum; inactive = score below 0.9.

Chain of Hepatocyte nuclear factor 3-beta (Homo sapiens) (Q9Y261 whole entry, looked up): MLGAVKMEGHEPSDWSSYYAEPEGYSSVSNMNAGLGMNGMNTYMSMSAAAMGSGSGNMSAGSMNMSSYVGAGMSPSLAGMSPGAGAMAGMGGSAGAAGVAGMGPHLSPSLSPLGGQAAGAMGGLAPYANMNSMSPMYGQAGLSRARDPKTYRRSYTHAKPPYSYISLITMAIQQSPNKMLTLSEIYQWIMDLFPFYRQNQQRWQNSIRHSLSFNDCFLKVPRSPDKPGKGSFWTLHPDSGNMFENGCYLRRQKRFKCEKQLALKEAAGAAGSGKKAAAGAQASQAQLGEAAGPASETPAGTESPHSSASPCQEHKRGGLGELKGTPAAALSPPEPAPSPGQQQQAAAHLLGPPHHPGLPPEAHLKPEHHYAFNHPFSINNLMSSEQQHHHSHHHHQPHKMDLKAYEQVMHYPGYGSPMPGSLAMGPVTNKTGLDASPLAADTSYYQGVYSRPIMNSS
Chain of CCAAT/enhancer-binding protein beta (Homo sapiens) (P17676 whole entry, looked up): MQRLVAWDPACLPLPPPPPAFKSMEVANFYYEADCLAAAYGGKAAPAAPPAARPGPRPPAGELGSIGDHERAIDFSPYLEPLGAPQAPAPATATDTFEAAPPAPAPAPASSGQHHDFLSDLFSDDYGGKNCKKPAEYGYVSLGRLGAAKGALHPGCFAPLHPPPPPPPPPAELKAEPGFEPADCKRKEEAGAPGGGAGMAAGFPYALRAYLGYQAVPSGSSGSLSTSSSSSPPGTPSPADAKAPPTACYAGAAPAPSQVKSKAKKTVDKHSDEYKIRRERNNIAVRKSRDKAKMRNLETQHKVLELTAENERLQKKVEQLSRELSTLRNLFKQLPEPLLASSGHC
Chain of Aryl hydrocarbon receptor (Homo sapiens) (P35869 whole entry, looked up): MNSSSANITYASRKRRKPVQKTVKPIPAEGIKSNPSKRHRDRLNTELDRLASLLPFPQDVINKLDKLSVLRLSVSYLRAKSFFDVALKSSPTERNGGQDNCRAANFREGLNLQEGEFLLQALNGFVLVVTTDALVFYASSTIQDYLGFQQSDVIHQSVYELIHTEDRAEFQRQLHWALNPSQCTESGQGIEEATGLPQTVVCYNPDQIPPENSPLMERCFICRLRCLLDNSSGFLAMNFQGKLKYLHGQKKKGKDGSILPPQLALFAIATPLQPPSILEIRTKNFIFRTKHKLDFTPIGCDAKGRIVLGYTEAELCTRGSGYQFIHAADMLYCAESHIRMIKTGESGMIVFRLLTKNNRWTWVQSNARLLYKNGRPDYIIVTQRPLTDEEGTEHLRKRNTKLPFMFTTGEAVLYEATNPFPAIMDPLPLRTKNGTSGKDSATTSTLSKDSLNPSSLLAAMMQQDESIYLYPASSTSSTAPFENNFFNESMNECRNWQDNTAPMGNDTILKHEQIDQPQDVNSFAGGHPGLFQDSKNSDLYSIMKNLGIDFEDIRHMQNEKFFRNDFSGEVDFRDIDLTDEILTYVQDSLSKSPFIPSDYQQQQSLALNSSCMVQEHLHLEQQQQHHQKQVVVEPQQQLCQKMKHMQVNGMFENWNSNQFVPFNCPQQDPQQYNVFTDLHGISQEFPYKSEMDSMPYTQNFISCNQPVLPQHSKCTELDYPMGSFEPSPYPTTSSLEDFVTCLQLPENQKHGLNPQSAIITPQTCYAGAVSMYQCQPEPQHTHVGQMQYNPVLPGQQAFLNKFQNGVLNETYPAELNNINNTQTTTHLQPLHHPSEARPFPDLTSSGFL
Chain of Retinoic acid receptor alpha (Homo sapiens) (P10276 whole entry, looked up): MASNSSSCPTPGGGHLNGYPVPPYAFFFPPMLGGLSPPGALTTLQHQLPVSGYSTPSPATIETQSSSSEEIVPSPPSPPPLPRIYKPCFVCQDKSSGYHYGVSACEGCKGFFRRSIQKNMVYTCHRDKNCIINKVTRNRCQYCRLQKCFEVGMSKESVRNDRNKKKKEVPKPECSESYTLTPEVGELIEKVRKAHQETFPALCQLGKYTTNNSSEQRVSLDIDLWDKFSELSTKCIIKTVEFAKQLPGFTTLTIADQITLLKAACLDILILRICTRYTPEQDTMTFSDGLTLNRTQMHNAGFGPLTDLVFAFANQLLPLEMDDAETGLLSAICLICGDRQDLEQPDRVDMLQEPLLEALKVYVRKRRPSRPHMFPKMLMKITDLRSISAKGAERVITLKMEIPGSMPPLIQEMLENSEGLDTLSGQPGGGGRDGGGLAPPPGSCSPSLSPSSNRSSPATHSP

With `CC1=CCC2C(=O)OC(=O)C2C1` (configuration not stated), the result in [1], in test [2], in test [3], in [4], in [6] and in test [7] was inactive. Moreover, the outcome in [8], in [9], in test [10], in test [11], in test [12] and in test [13] was inactive. In addition, the compound was classed as inactive in test [14], in test [15], in [16], in [17], in [18] and in test [19]. Besides, in test [5], the AC50 (usually the concentration at which the activity in the assay is half-maximal) was 65 µM (active).

As to `Cc1ccc(S(=O)(=O)C(I)I)cc1`, the compound was called inactive in test [1], in [3], in test [4], in [8], in [10] and in [12]. For the same compound, the result in test [13], in test [14] and in [15] was inactive. Also, the AC50 in test [2] is 8.93 µM (active); in test [5], 27.5 µM (active); in [6] it was 51.7 µM (active); in test [7], 13.1 µM (active); in test [9], 8.88 µM (active); in test [11], 24.3 µM (active). In addition, the AC50 in [16] was 8.59 µM (active); in test [17] it was 43.7 µM (active); in [18], 5.14 µM (active); in [19], 8.85 µM (active).

Take `O=S(=O)(OCC(F)(F)F)C(F)(F)C(F)(F)C(F)(F)C(F)(F)F`: the outcome in [1], in test [2], in test [3], in test [5], in [7] and in test [10] was inactive. In addition, the outcome in test [11], in test [12], in test [13], in [14], in test [15] and in [16] was inactive. In addition, the call in test [17], in [18] and in test [19] was inactive. Besides, the half-maximal activity concentration (AC50) was 42.3 µM (active) in test [4]; 104 µM (active) in [20]; 48.1 µM (active) in test [6]; 58.2 µM (active) in test [8]; 17.6 µM (active) in test [9].

With `CC(=O)C=O`, the outcome in test [1], in test [2], in test [3], in [4], in [5] and in test [6] was inactive. For the same compound, the call in test [7], in test [8], in [9], in [10], in test [11] and in test [12] was inactive. Also, the compound was classed as inactive in [13], in test [14], in test [15], in test [16], in [17] and in test [18]. In addition, the compound was called inactive in [19].

The record behind these values is PubChem BioAssay (EPA / NIEHS).
